Source: PubChem BioAssay
TTR transcr act: TTR transcription activators in neuroblastoma reporter cells, primary screen, cell-based, luminescence, SH-SY5Y, TTR promoter Gaussia luciferase. 100% = recombinant luciferase protein wells. activation, % at 16.7 µM. 1.3% of 92,000 active;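 active = activation above the mean of all tested compounds plus 3 SD, cut at about 9.5% in these data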;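 note: cells exposed to compounds for one day before reading; 0% = median of all test compound wells on the plate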
Active calls of the source: *. This is one part of a sample in which hits are shown more often than they occur.

SMILES | TTR transcr act
O=C1C2C(CC3c4ccccc4CCN32)CN1c1ccccc1 (stereo not given) | 1
C/C=C\C=C/C(=O)Nc1cccc(C2=NOC3(C2)C[C@@H](C(N)=O)N(C(=O)C2(C)CC2)C3)c1 (stereo not given in full) | 11*
Cc1nc(C(=O)NNC(=O)Nc2ccc(Cl)cc2)cs1 | 4
COc1cccc(-c2nc(-c3ccccc3)c3ccc(Cl)cc3n2)c1 | 2
S=C(Nc1ccc(Br)cc1)OCCN1CCCC12CCC(c1ccccc1)CC2 (stereo not given) | 1
O=C(Nc1ccc(F)cc1)Nc1c(-c2ccc(C(F)(F)F)cc2)nc2ncccn12 | -3
CCn1nc(C)c(CN2CCCC(C(=O)c3cccc(OC(C)C)c3)C2)c1C (stereo not given) | -2
O=C(Nc1ccccc1N1CCN(C(=O)c2ccc(Cl)cc2)CC1)c1ccc2c(c1)OCO2 | 10*
Cc1ccc(NC(=O)C2CC3CCC2C3)c(C)c1 (stereo not given) | 0
N#Cc1cccc(NC(=O)OC2CC3CC2[C@H]2CCCCN2C3)c1 (stereo not given in full) | -1
CNC[C@H]1Oc2ccc(NC(=O)Cc3cn(C)c4ccccc34)cc2CC(=O)N([C@@H](C)CO)C[C@H]1C | 15*
Cc1ccc(-c2cc(C#N)c3n(c2=O)CCC3)cc1 | -1
COc1ccccc1NC(=O)c1cc(-c2ccc(OC)c(OC)c2)nc2ccccc12 | -2
O=C(c1ccccc1)N1CCN(Cc2cccc(Oc3ccccc3)c2)CC1 | -2
COc1ccc2c(c1)[C@@]1(NCCc3c1[nH]c1ccc(OC)cc31)C(=O)N2 | 1
O=C(NCc1ccco1)O[C@@H]1CC[C@@]23CCCN2C(=O)CCC[C@H]3C1 | 0
CCCCC(=O)NCCNc1nc2c(c(=O)n(C)c(=O)n2C)n1Cc1ccc(F)cc1 | 14*
C#CCOCCOCCOCCNc1nc(N2CCN(C(=O)[C@H]([C@@H](C)CC)n3cc(CCCCN)nn3)CC2)nc(N2CCN(C(=O)[C@H](Cc3ccc(O)cc3)n3cc(CCO)nn3)CC2)n1 | 1
C[C@H](CO)N1C[C@H](C)[C@@H](CN(C)C(=O)c2cc(-c3ccccc3)on2)OCc2cnnn2CCCC1=O | 1
CCn1c(SCC(=O)Nc2ccc(N(C)C)cc2)nnc1-c1cccc(C)c1 | 28*
O=C(OCc1cn(Cc2cccc(F)c2)nn1)N1CCCCC1 | -1
Oc1[nH]c2ccccc2c1N=NC(=S)NCCc1ccccc1 | 7
Cc1cc(C(=O)C(C)Sc2cccc[n+]2[O-])c(C)n1-c1ccc(Cl)cc1 (stereo not given) | -2
O=C(CCC(=O)c1cccs1)NNC(=O)c1cc(Cl)ccc1Cl | 0
COc1ccc2[nH]c3c(c2c1)CCN[C@]31C(=O)Nc2ccccc21 | 0
SMILES | TTR transcr act
COC(=O)c1ccc(CN2CC3CC(c4ccccc4)N4CCCC34C2=O)cc1 (stereo not given) | 1
O=C1N(CC[C@@H](O)c2ccccc2)CCC12CCC(c1ccccc1)CC2 (stereo not given in full) | 0
O=C(c1ccc(NC(=O)C2(c3ccccc3)CCOCC2)cc1)N1CCOCC1 | 24*
C[C@@H]1[C@@H](O)C[C@@]2(C[C@H](O)c3cc(Cl)cc(Cl)c3O2)O[C@H]1c1ccccc1Cl | -1
CC(=O)Nc1cccc(-c2ccnc3c2CC(C(=O)Nc2cccnc2)O3)c1 (stereo not given) | 5
COc1ccc2oc(=O)c(C(=O)NCc3ccco3)cc2c1 | 0
COC[C@H]1CCCN1c1cccc2c1S(=O)(=O)N(C1CC1)CC[C@@H](C)O2 | -1
CCOCCCNCC(=O)Nc1ccccc1N1CCOCC1 | 21*
CCCC1CCC2(CC1)CCC2OC(=O)Nc1cccc(Cl)c1 (stereo not given) | 2
O=C(OCc1cn(Cc2ccc(Cl)cc2)nn1)N1CCCC1 | 5
COc1ccc(-c2noc(-c3ccoc3C)n2)cc1OC | 0
Cc1c(C(=O)N2CCOCC2)oc2ccc(S(=O)(=O)N3CCCC3)cc12 | 1
COc1ccc(CC(NC(C)=O)C(=O)NC2CCN(C(=O)c3ccc([N+](=O)[O-])cc3)CC2)cc1OC (stereo not given) | -2
O=C1CCCCC1Nc1ccc([N+](=O)[O-])cc1 (stereo not given) | 12*
COc1ccc(NC(=O)Nc2ccc(OC)c(OC)c2)c([N+](=O)[O-])c1 | 2
COc1ccc(C(=O)NCCCc2ccccc2)cc1 | -1
C[C@H]1CCCN1c1cccc2c1S(=O)(=O)N1CC[C@@H](C1)O2 | 1
N#Cc1cc(-c2cccc(Cl)c2)c[nH]c1=O | 13*
CC1Cc2ccccc2N1C(=O)CSc1nnnn1C (stereo not given) | 6
Cc1cc(SCC(=O)N/N=C/c2ccc(O)c(O)c2)c(C)cc1Br | 4
COC(=O)[C@]12C[C@H](CC(=O)NCc3ccc(OC)c(OC)c3)C(=O)N(CCC3=CCCCC3)C1=C[C@H](C1CCCC1)O[C@@H]2C | 1
O=C(Nc1ccccc1)Nc1c(-c2ccc(F)cc2)nc2ncccn12 | 2
CCCC1CCC2(CCCN2CCOC(=S)Nc2ccccc2OC)CC1 (stereo not given) | -1
COc1cc(/C=C(\C#N)C(=O)NC(C)C)cc(Cl)c1O | 0
O=C(NCc1ccccn1)[C@@H]1CCCN1C(=O)[C@@H]1CCCN1C(=O)c1cccc(Cl)c1 | 0
SMILES | TTR transcr act
CC(C)N(CC#CCC(O)(c1ccccc1)c1ccccc1)C(C)C | 1
CC1(c2nnnn2Cc2ccccc2)CCC(=O)N1CC(F)(F)F (stereo not given) | -1
Oc1ccc(/C=N/NC(=S)Nc2cccnc2)cc1O | -2
CCOC(=O)c1c(C=O)c(C)n(Cc2ccccc2)c1C | 11*
COC(=O)c1cc(COC(=O)c2cccnc2SC)oc1C | 41*
NC(=NCCc1ccc(Cl)cc1)NS(=O)(=O)c1ccccc1 | 8
C[C@H]1[C@H](c2ccccc2)OC(O)([C@H](Cc2ccccc2)NC(=O)OC(C)(C)C)CN1C (stereo not given in full) | 0
COC(=O)C(CC(C)C)NC(=O)/C=C/c1ccccc1Cl (stereo not given) | -2
C[C@@H]1[C@@H](O)C[C@@]2(C[C@H](O)c3cc(Cl)ccc3O2)O[C@H]1c1ccccc1Cl | -3
COc1ccc(C2c3c(ccc4ccccc34)Oc3ncn4nc(CO/N=C/c5ccccc5)nc4c32)cc1 (stereo not given) | 12*
CC(O)CCC(=O)NNC1CC(=O)N(c2ccccc2)C1=O (stereo not given) | 3
CC1(C)CC2CN(Cc3ccccc3)S(=O)(=O)N2C1 (stereo not given) | 0
N#CN1CCC(NS(=O)(=O)c2cccc(C(F)(F)F)c2)CC1 | -1
COc1ccc(C(=O)NCc2cccnc2)cc1OC | 1
CCOc1ccc(CCNC(=O)c2cc3sccc3n2Cc2cccc(C)c2)cc1OCC | 3
CCN(CC)S(=O)(=O)c1ccc(NS(=O)(=O)c2cccc(C)c2)cc1 | 10*
N#CN1CCC(NS(=O)(=O)c2ccc(F)cc2)C1 (stereo not given) | 5
CCOc1cc2c(cc1OCC)C(C(=O)O)C(c1cc(OC)c(OC)c(OC)c1)N(C)C2=O (stereo not given) | 12*
